Reference: the supplement of paper PMC10338343
± gives the standard deviation. Over roughly 6,200 sequences, “pre-steady-state target cleavage rate” has its median near 0.29; the highest 2% begin near 2. Only a selection was taken, and the highest values are over-represented in it overall.

System: MIWI (PIWIL1) piRISC loaded with piRNA #1 (30 nt)
Assay: pre-steady-state target cleavage rate (min^-1); MIWI and MILI are mouse PIWI proteins and EfPiwi is from a freshwater sponge; tags in brackets are library labels; higher = faster piRNA-guided slicing of the target
Conditions: guide: piRNA #1 5'p-UGAGGUAGUAGGUUGUAUAGUAUCCAGAGG; auxiliary factor: 500 nM mouse GTSF1
Description: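 Cleave-'n-Seq: a library of target RNAs (target site embedded in constant flanks, ACAGCATTCCGCGTTAGTGATATCCG... 5' flank; DNA-blocked outside the site) at 0.1 nM was incubated with 1 nM active mouse MILI or MIWI piRISC (synthetic 5'-monophosphorylated piRNA guide) with or without 500 nM mouse GTSF1 at 33 °C for 1 min to 16 h. Uncleaved targets were sequenced and normalised to non-target controls, and the pooled three trials were fitted to a burst-and-steady-state model to give the pre-steady-state cleavage rate (min^-1; k3 is constrained to at most 1e-4). Sequence is the target site only; target names encode pairing extent (gX:gY) and contiguous / 1-mismatch / 2-mismatch / bulge geometry. Fits with R² ≤ 0 are excluded.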

| Sequence | pre-steady-state target cleavage rate |
| --- | --- |
| GCUCUAGGAUACUAUACAACCUACUACCUCA | 1.85 ± 0.095 |
| GGAGACCAUACUAUACAACCUACUACCUACA | 1.77 ± 0.18 |
| GGAGACCAUAUAUACAACCUACUACCUCA | 0.184 ± 0.018 |
| GGAGACCAUACUAUACAUCCUAGUACCUCA | 0.343 ± 0.029 |
| CCUCUGCAUUCUAUACAACCUACUACCUCA | 2.13 ± 0.13 |
| GCUCUGGAUACUAUACAAGCUACUAGCUCA | 0.745 ± 0.073 |
| CCUCUGGUUACUAUACAACCUACAACCUCA | 1.28 ± 0.089 |
| GGAGACCUAUCUAUACAACCUACUCACCUCA | 0.537 ± 0.059 |
| GCUCUGGAUACUAUACAACCUACUACCUCC [g2:g29:cont:t1C] | 2 ± 0.13 |
| GGACCUGGAUACUAUACAACCUACUACCUCA | 1.96 ± 0.14 |
| CCUCUGGAUACUAUACAACCUACUACCUCG [g2:g30:cont:t1G] | 1.32 ± 0.094 |
| GGACUGGAUACUAUACUACCUACAACCUCA | 0.39 ± 0.057 |
| GCUCUGGAUACUAUACAACCUACAUACCUCA | 1.87 ± 0.16 |
| GGAGACGAUACUAUACAACCUACUACCUUA | 1.35 ± 0.09 |
| CCUCAGCAUACUAUACAACCUACUACCUCA | 2.12 ± 0.13 |
| CCUCUGGAUACUAUACAACCUAGUACCUCA | 0.172 ± 0.039 |
| CCUCUGGAUACUAUACAACCUACUAACCUCA | 2.09 ± 0.13 |
| GCUCAGCAUACUAUACAACCUACUACCUCA | 1.83 ± 0.11 |
| CCUCUGGAUACUAAACAACCUACUACGUCA | 1.49 ± 0.087 |
| GGAGAGGAAACAAUACAACCUACUACCUCA | 0.95 ± 0.079 |
| GGAGAGGAUACUAUAGAACCUACUUCCUCA | 0.00722 ± 0.0046 |
| GGAGACCUAUCUUUACAACCUACUACCUGA | 0.101 ± 0.025 |
| GGAGACCAUACAAUACAACCUACUAGCUCA | 0.486 ± 0.067 |
| GGUCUGGAAACUAUACAACCUAGUACCUCA | 0.484 ± 0.077 |

| Sequence | pre-steady-state target cleavage rate |
| --- | --- |
| GCCUCUGGAUACUAUACAACCUACUACCUCA | 1.89 ± 0.12 |
| GCUCUGGAAACUAUACAACCUACUACCACA | 1.42 ± 0.15 |
| GCUCUGGAUACUAUACAACCUACUACCUCU [g2:g29:cont:t1U] | 2.16 ± 0.13 |
| CCUCACCAUACUAUACAACCUACUACCUCA | 2.03 ± 0.12 |
| CCUCCUGGAUACUAUACAACCUACUACCUCA | 2.25 ± 0.13 |
| CCUCUGGAUACUAUUCAACCUACUACCACA | 2.19 ± 0.18 |
| GCUCUGGGAUACUAUACAACCUACUACCUCA | 1.89 ± 0.096 |
| GGAGACGAUUCAAUACAACCUACUACCUCA | 0.502 ± 0.063 |
| GCUCUCGAUACUAUACAACCUACAACCUCA | 1.01 ± 0.078 |
| GGAGACGAUACUAUACAUGCUACUACCUCA | 0.755 ± 0.037 |
| GGAGAGGAUACAAUACAACCUACUACCUCA | 1.18 ± 0.063 |
| CCACUGGAAACUAUACAACCUACUACCUCA | 2.06 ± 0.11 |
| GGAGUGCAUACUAUACAACGUACUACCUCA | 0.714 ± 0.039 |
| GGAGUGAGAUACUAUACAACCUACUACCUCA | 1.77 ± 0.094 |
| CCUCUGGAUACUAUACUACCUACAACCUCA | 1.08 ± 0.098 |
| GGACUGGAUGCUAUACAACCUACUACCUCA | 1.82 ± 0.15 |
| GGUCAGGAUACUUUACAACCUACUACCUCA | 1.54 ± 0.085 |
| GGAGACCAUACUAUACAACCUACUACUUCA | 2.14 ± 0.14 |
| GCUCUGGUUACUUUACAACCUACUACCUCA | 1.7 ± 0.089 |
| GGUCUGCAUACUAUACAACCUACUACCUCA | 1.71 ± 0.1 |
| GGUCUCGAUACUAUUCAACCUACUACCUCA | 1.86 ± 0.12 |
| GCUCUGGAUACUACACAACCUACUACCUCA | 1.89 ± 0.095 |
| CCUCAGGAUACUAUACAACCUACUACCUCA | 1.98 ± 0.12 |
| GCUCUGUGAUACUAUACAACCUACUACCUCA | 1.81 ± 0.11 |

| Sequence | pre-steady-state target cleavage rate |
| --- | --- |
| GGUCUGGUUUCUAUACAACCUACUACCUCA | 1.8 ± 0.12 |
| GGUCUGGAUACUAUACAACCUACUUACCUCA | 1.23 ± 0.084 |
| CCUCUGGAAACUAUACAACCUACUACCACA | 2.19 ± 0.26 |
| GGACUGGAUACUAUACAACGUUCUACCUCA | 0.107 ± 0.014 |
| GGUCUUGAUACUAUACAACCUACUACCUCA | 1.87 ± 0.11 |
| GCUCUGGAUACUAUACAACCUACAACCUGA | 0.744 ± 0.14 |
| GGACUCGAUACAAUACAACCUACUACCUCA | 1.46 ± 0.095 |
| GGAGUGGAUACUAUACUACCUAGUACCUCA | 0.283 ± 0.04 |
| GGAGACGAUACUAUACAACCUACUACCGUCA | 0.443 ± 0.065 |
| GGAGUGGAUACUAUACUACCUACAACCUCA | 0.428 ± 0.052 |
| CCUCUGGUUUCUAUACAACCUACUACCUCA | 2.25 ± 0.15 |
| CCUCUGGAUACUAUACAACCUACUAUCUCA | 1.09 ± 0.076 |
| CCUCUGGAAUACUAUACAACCUACUACCUCA | 2.19 ± 0.13 |
| GGUCUGGAUAGUAUACAACCUACUACCUGA | 0.248 ± 0.041 |
| GGACUGGAUACGAUACAACCUACUACCUCA | 1.64 ± 0.1 |
| GCUCUGGAUACUAUACAACCUACUAUCUCA | 2.32 ± 0.24 |
| GCUCAGGAUACUUUACAACCUACUACCUCA | 1.81 ± 0.11 |
| GGAGAGAUACUAUACAACCUACUACCUCA | 1.89 ± 0.11 |
| GCUCUGGAUACCUAUACAACCUACUACCUCA | 1.06 ± 0.08 |
| GGAGACGAUACUUUACAACCUACUAGCUCA | 0.142 ± 0.027 |
| GGUGUGGAUACUAUACAACCUUCUACCUCA | 0.734 ± 0.033 |
| GCUCUUGGAUACUAUACAACCUACUACCUCA | 2.1 ± 0.1 |
| GCUCUGGAUACUAUACAACCAUCUACCUCA | 0.0463 ± 0.011 |
| GGUCUGAAUACUAUACAACCUACUACCUCA | 1.8 ± 0.097 |
